# Source: PubChem BioAssay AID743025 (Vanderbilt Specialized Chemistry Center, 2013)
# The source made the active and inactive calls.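 The calls were made as follows: active = IC50 below 10 µM at human M5 in a calcium flux test, acting as a negative modulator; inactive = the rest.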
# Molecular target: Muscarinic acetylcholine receptor M5 (Homo sapiens) (UniProt P08912)
# Test: M5 muscarinic receptor negative allosteric modulators, cell-based, single concentration, human M5 (AID 743025)
# Conditions: CHO-K1 hM5, ACh EC80 calcium flux, Fluo-4; at 10 µM; stronger effect = lower value
# Chain of Muscarinic acetylcholine receptor M5 (Homo sapiens) (P08912 whole entry, looked up): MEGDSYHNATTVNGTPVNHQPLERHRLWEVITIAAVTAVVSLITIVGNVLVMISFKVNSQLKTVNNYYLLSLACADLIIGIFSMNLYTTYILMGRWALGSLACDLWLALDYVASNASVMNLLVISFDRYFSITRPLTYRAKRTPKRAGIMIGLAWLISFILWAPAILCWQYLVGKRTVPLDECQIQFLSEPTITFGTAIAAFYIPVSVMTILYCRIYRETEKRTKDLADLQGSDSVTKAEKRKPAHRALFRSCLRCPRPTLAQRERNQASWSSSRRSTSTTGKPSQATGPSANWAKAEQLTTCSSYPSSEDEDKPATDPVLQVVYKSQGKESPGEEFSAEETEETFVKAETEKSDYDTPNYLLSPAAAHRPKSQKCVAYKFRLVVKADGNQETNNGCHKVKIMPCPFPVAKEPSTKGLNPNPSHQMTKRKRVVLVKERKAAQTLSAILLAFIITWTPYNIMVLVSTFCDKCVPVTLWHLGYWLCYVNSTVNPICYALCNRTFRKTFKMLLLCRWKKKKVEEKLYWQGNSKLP
row,SMILES,activity remaining
1,Cc1ccc(C23c4ccccc4C(=O)N2CCN3C(=O)c2cc(F)cc(F)c2)cc1 (configuration not stated),2.43% (active)
2,O=C(c1ccccn1)N1CCN2C(=O)c3ccccc3C12c1ccccc1 (configuration not stated),100% (inactive)
3,COc1ccc(C23c4ccccc4C(=O)N2CCN3C(=O)c2ccccn2)cc1 (configuration not stated),66.1% (inactive)
4,O=C(c1ccc(F)cc1Cl)N1CCN2C(=O)c3ccccc3C12c1ccccc1 (configuration not stated),64.1% (inactive)
5,O=C(c1ccc(F)cc1F)N1CCN2C(=O)c3ccccc3C12c1ccccc1 (configuration not stated),69% (inactive)
6,COc1ccc(C23c4ccccc4C(=O)N2CCN3C(=O)c2cccc(C)c2)cc1 (configuration not stated),61.1% (inactive)
7,O=C1c2ccccc2C2(c3ccccc3)NCCN12 (configuration not stated),89.3% (inactive)
8,CC(C)(C)NC(=O)N1CCCN2C(=O)c3ccccc3C12c1ccccc1 (configuration not stated),83.3% (inactive)
9,O=C(c1ccc(C(F)(F)F)cc1)N1CCCN2C(=O)c3ccccc3C12c1ccc(Cl)cc1 (configuration not stated),75.7% (inactive)
10,Cc1ccc(C23c4ccccc4C(=O)N2CCN3C(=O)c2ccccc2)cc1 (configuration not stated),53.2% (active)
11,O=C1c2ccccc2C2(c3ccccc3)N1CCN2C(=O)C(Cl)(Cl)Cl (configuration not stated),55.1% (active)
12,O=C(c1ccc(-c2ccccc2)cc1)N1CCN2C(=O)c3ccccc3C12c1ccccc1 (configuration not stated),62.7% (inactive)
13,Cc1ccc(S(=O)(=O)N2CCN3C(=O)c4ccccc4C32c2ccccc2)cc1 (configuration not stated),73.4% (inactive)
14,O=C(c1cccs1)N1CCN2C(=O)c3ccccc3C12c1ccccc1 (configuration not stated),79.5% (inactive)
15,Cc1ccc(C(=O)N2CCN3C(=O)c4ccccc4C23c2ccc(F)cc2)cc1 (configuration not stated),67.9% (inactive)
16,O=C1c2ccccc2C2(c3ccc(Cl)cc3)NCCCN12 (configuration not stated),70.4% (inactive)
17,O=C(c1cc(Cl)cc(Cl)c1)N1CCN2C(=O)c3ccccc3C12c1ccccc1 (configuration not stated),5.4% (active)
18,O=C1c2ccccc2C2(c3ccccc3)N1CCN2S(=O)(=O)c1cccc(C(F)(F)F)c1 (configuration not stated),80% (inactive)
19,COc1ccc(C23c4ccccc4C(=O)N2CCN3C(=O)c2ccc(F)cc2)cc1 (configuration not stated),62.4% (inactive)
20,CC(C)Oc1ccc(C(=O)N2CCN3C(=O)c4ccccc4C23c2ccc(Cl)cc2)cc1 (configuration not stated),-1.43% (active)
21,O=C(c1ccc(F)cc1)N1CCN2C(=O)c3ncccc3C12c1ccccc1 (configuration not stated),65.2% (inactive)
22,Cc1ccc(C23c4ccccc4C(=O)N2CCN3C(=O)c2ccc(C(F)(F)F)cc2)cc1 (configuration not stated),28.6% (active)
